Here are results for 20 compounds from PubChem BioAssay (Tox21).

Several values for one entry are separate records, joined by “and”; a condition that tells them apart may be missing. Identical values can stand only once. Results filed as inconclusive are left out. Values without a mark were called inactive. Activity calls are given as the source filed them. Unless noted, calls come from the whole dose curve; as a rule, active = well fitted curve in the direction sought with a large enough effect in the repeat runs; inconclusive = weak or mixed curves; inactive = no such curve, though single readings can be large; an effect the other way counts as inactive or inconclusive.

Assay [1] in a line: qHTS assay to identify small molecule antagonists of the estrogen related receptor (ERR) signaling pathway from Tox21 library - cell viability counter screen (AID 1224834). Note: nearly all actives have a fitted effect of over 30% in size. Note: potency is the fitted concentration of half-maximal effect. The procedure, abridged: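 ERR cells, 2,000/well; 6 h settle at 37 C/5% CO2; pin-tool compound transfer in DMSO; 17.5 h at 37 C; CellTiter-Fluor, 30 min; fluorescence intensity.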
Assay [2] addresses Luciferin 4-monooxygenase (Photinus pyralis) (UniProt P08659). Kind of assay: qHTS assay to identify small molecule inhibitors of firefly luciferase (AID 1224835). For activity change, negative = inhibition: series mostly up to about 120 µM. Note: nearly all actives have a fitted effect of over 25% in size. Note: potency is the fitted concentration of half-maximal effect. The procedure, abridged:
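Inhibition of purified Photinus luciferase is measured by luminescence. Substrate levels (D-luciferin, ATP) sit at their KM values. Each compound is tested in a concentration series.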

Assay [3] is described as follows: qHTS assay to identify small molecule agonists of the constitutive androstane receptor (CAR) signaling pathway - cell viability counter screen (AID 1224836). Note: series mostly up to about 92 µM; nearly all actives have a fitted effect of over 45% in size. The procedure, abridged: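 Using CellTiter-Fluor, viability of HepG2 cells harbouring hCAR and CYP2B6-2.2kb was measured following 23 h incubation with a 15-concentration compound series plus PK11195 (0.75 uM final).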

Assay [4] addresses Nuclear receptor subfamily 1 group I member 3 (Homo sapiens) (UniProt Q14994). Kind of assay: qHTS assay to identify small molecule antagonists of the constitutive androstane receptor (CAR) signaling pathway (AID 1224838).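 Note: HepG2 cells stably expressing hCAR with CYP2B6 luciferase reporter stimulated by CITCO; nearly all actives have a fitted effect of over 40% in size.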 Note: potency is the fitted concentration of half-maximal effect. The procedure, abridged: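 Antagonist mode used CITCO at a final 50 nM to activate CAR in human hepatoma HepG2 cells carrying stable hCAR and a 2.2 kb CYP2B6 promoter-luciferase construct. Compounds were tested at 15 concentrations over 24 h, with luminescence as the end point.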

The target is the same in assay [5]. The assay is described as follows: qHTS assay to identify small molecule agonists of the constitutive androstane receptor (CAR) signaling pathway (AID 1224839). For activation: series mostly up to about 92 µM. Note: nearly all actives have a fitted effect of over 15% in size. Note: potency is the fitted concentration of half-maximal effect. The procedure, abridged: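 Double-stable HepG2 cells (hCAR, CYP2B6-2.2kb) seeded 4 h before compound addition. Exposure 24 h with 0.75 uM PK11195 final. Luciferase detected by ONE-Glo.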
Assay [6] in a line: qHTS assay to identify small molecule antagonists of the estrogen related receptor signaling pathway with the pleiotropic PPARgamma coactivator (PGC) from Tox21 10K library - cell viability counter screen (AID 1224840; active = well fitted cell-killing curve with a large enough effect in the repeat runs, not every such curve was filed as active; note: nearly all actives have a fitted effect of over 40% in size; note: potency is the fitted concentration of half-maximal effect). The procedure, abridged: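 Multiplexed viability counter screen in the PGC/ERR cell line: cells treated with DMSO-dissolved compounds for 17.5 hours at 37 C, then viability measured as CellTiter-Fluor fluorescence.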

The nature of assay [7]: qHTS assay to identify small molecule agonists of the estrogen related receptor signaling pathway with the pleiotropic PPARgamma coactivator (PGC) from Tox21 10K library (AID 1224842). Note: nearly all actives have a fitted effect of over 15% in size. The procedure, abridged:
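Luminescence from One-Glo (30 min, room temperature) measured after PGC/ERR cells had 18 h at 37 C with pinned compound (23 nL in DMSO). Cells had been seeded at 2,000 per well and pre-incubated 6 h.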

The target in assay [8] is Thyrotropin receptor (Homo sapiens) (UniProt P16473). The assay is described as follows: qHTS assay to identify small molecule agonists of the thyroid stimulating hormone receptor (TSHR) signaling pathway (AID 1224843; calls by dose curve; note: nearly all actives have a fitted effect of over 45% in size; note: potency is the fitted concentration of half-maximal effect). In a few lines:
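Agonist activity read as cAMP rise via d2/cryptate HTRF competition, 1 h room-temperature detection, in HEK293 cells expressing TSHR. Fifteen-point titrations, each run in triplicate, with a 30 min room-temperature incubation beforehand.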

Assay [9] in a line: qHTS assay to identify small molecule antagonists of the constitutive androstane receptor (CAR) signaling pathway - cell viability counter screen (AID 1224837). Note: series mostly up to about 92 µM; nearly all actives have a fitted effect of over 45% in size. The procedure, abridged:
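Viability was measured with CellTiter-Fluor in a HepG2 line carrying stably transfected hCAR and a CYP2B6-2.2kb construct. Cells were exposed for 23 hr at 37 C to 15 compound concentrations with 50 nM CITCO as agonist.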
% is set by controls: 0 for no effect and ±100 for the full control effect.

Nuclear receptor subfamily 1 group I member 3 (Homo sapiens), sequence (Q14994 whole entry, looked up): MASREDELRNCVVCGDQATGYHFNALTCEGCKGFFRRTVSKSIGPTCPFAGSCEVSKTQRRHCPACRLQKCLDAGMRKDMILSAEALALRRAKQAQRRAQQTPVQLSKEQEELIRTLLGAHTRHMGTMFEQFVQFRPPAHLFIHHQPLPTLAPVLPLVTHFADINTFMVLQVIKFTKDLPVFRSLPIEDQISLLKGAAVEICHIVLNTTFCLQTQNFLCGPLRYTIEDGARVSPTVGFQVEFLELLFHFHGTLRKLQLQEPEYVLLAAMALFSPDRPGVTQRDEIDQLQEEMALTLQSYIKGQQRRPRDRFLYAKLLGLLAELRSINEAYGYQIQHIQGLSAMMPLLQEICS
Thyrotropin receptor (Homo sapiens), sequence (P16473 whole entry, looked up): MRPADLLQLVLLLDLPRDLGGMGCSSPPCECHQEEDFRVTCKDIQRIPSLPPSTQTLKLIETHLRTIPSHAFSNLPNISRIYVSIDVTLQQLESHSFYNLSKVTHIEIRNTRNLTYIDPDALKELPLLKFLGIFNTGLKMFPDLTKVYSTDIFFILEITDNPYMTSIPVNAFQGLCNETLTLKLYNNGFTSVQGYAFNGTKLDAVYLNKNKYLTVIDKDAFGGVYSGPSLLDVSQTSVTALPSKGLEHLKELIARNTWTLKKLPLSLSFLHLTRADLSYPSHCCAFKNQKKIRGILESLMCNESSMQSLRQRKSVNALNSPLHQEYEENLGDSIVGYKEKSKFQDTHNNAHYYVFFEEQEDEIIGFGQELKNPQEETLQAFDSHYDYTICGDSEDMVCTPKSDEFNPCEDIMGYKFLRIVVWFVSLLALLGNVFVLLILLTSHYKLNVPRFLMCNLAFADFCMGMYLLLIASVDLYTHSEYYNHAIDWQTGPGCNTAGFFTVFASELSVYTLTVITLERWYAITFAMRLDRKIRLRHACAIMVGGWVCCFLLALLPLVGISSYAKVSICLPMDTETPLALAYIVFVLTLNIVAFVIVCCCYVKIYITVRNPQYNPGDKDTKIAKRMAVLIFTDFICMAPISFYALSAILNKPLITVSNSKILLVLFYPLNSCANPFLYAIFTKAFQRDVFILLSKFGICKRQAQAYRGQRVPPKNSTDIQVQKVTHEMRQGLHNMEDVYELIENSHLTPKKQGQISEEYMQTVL
Luciferin 4-monooxygenase (Photinus pyralis), sequence (P08659 whole entry, looked up): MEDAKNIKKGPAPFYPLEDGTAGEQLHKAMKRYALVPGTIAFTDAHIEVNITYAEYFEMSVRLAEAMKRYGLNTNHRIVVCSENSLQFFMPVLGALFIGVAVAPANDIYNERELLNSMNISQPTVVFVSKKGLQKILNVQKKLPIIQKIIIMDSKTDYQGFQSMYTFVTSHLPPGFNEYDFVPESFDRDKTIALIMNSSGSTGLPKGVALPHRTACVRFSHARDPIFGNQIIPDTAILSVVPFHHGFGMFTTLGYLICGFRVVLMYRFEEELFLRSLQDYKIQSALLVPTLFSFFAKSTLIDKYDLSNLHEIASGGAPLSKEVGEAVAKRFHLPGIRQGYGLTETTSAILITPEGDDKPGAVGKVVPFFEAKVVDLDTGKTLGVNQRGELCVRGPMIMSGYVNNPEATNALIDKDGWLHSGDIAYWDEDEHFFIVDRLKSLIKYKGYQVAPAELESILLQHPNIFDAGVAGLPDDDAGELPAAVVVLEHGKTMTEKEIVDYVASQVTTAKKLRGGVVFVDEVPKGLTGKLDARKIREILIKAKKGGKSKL

For `CCCCCCCC`, the Potency entry in assay [1], in assay [2], in assay [3], in [4], in assay [5] and in assay [6] was “inactive” in each case. The Potency result in assay [7] and in assay [8] was “inactive” in each case.
Turning to `C#CC1(O)CC[C@H]2[C@@H]3CCC4=CCCC[C@@H]4[C@H]3CC[C@@]21C` (stereo partly specified), the values for the Potency in [1], in assay [6] and in assay [8] were 54.5 µM (active), 33.5 µM (active) and 19.3 µM (active), respectively. The Potency entry in assay [2], in [3], in assay [9] and in [7] was “inactive” in each case.
As for `O=C(O)[C@H](O)[C@@H](O)[C@H](O[C@@H]1O[C@H](CO)[C@H](O)[C@H](O)[C@H]1O)[C@H](O)CO`, the Potency entry in assay [1], in assay [2], in assay [3], in [9], in assay [6] and in assay [8] was “inactive” throughout.
For `CC(N=C(NC#N)Nc1ccncc1)C(C)(C)C` (stereo unspecified), the Potency entry in [1], in assay [2], in [3], in [9] and in assay [8] was “inactive” each time.
For the compound `CC(=O)OCC=C(C)C`, the Potency result in assay [1], in assay [2], in assay [3], in assay [4], in assay [5] and in assay [8] was “inactive” each time.
With `O=C1C(c2[nH]c3ccc(S(=O)(=O)O)cc3c2O)=Nc2ccc(S(=O)(=O)O)cc21`, the Potency result in assay [1], in assay [3], in assay [9] and in assay [7] was “inactive” each time. Moreover, in [2], the Potency was 31.7 µM (active).
On to `NC(=O)c1cccc([N+](=O)[O-])c1`, for which the Potency result in [1], in [2], in [3], in assay [9], in [6] and in assay [8] was “inactive” throughout.
As for `CC(C)(C)C1CCC(=O)CC1`, the Potency result in assay [1], in assay [2], in [3], in [9], in assay [6] and in assay [7] was “inactive” throughout. The Potency entry in [8] is “inactive”.
`C=Cc1ccccc1C=C`: the Potency entry in assay [1], in [2], in assay [3], in assay [9] and in assay [8] was “inactive” each time.
Consider `CCCCCc1ccc(Cl)cc1`, for which the Potency result in assay [1], in assay [2], in assay [3], in assay [9], in assay [6] and in assay [7] was “inactive” in each case. Besides, the Potency entry in assay [8] was “inactive”.
`O[C@@H]([C@H](O)[C@H](O)CBr)[C@H](O)CBr`: the Potency entry in assay [1], in [2], in [3], in assay [9] and in [8] was “inactive” each time.
Take `COc1ccc(-c2coc3cc(O)ccc3c2=O)cc1`: the Potency entry in [1], in assay [3], in assay [9] and in [8] was “inactive” each time. Also, in assay [2], the Potency is 2 µM (active).
With `CC(=O)CC(=O)Nc1ccc(S(=O)(=O)O)cc1`, the Potency entry in [1], in assay [2], in assay [3], in [9] and in [8] was “inactive” each time.
`C[C@@H](O)[C@H](N)C(=O)O`: the values for the viability change, negative = cytotoxic in assay [1], in [3] and in assay [6] were 0.354% [at 19 µM], -1.25% [at 19 µM] and 0.388% [at 19 µM], respectively. In [2], the activity change, negative = inhibition is 1.37% [at 23.6 µM]. The activity, negative = inhibition in [4] is 17.3% [at 19 µM]. Further, in [5], the activation is -3.11% [at 19 µM].
For the compound `NC(=S)NC(N)=S`, the Potency result in [1], in assay [2], in [3], in assay [9], in assay [6] and in assay [8] was “inactive” each time.
In the case of `O=C1c2ccccc2C(=O)N1SC1CCCCC1`, the Potency is 68.6 µM (active) in assay [1]; 25.2 µM (active) and 17.8 µM (active) in assay [2]; 68.5 µM (active) in assay [4]. Besides, the Potency entry in [3], in assay [5], in [6] and in [8] was “inactive” each time.
Consider `CCO[C@@H]1O[C@H](C(COCc2ccccc2)OCc2ccccc2)[C@H](OCc2ccccc2)[C@H]1O` (stereo partly specified), for which the Potency in [1] is 26.6 µM (active). Also, the Potency result in [2], in [3], in assay [9], in [7] and in assay [8] was “inactive” in each case.
Take `C=CCn1c(=O)n(CC=C)c(=O)n(CC=C)c1=O`: the Potency result in assay [1], in assay [2], in assay [3], in [9] and in assay [8] was “inactive” in each case.
For `Cc1c(N)cccc1C(F)(F)F`, the Potency result in [1], in [2], in [3], in [9], in [6] and in assay [7] was “inactive” throughout. In addition, in assay [8], the Potency result is “inactive”.
In the case of `Cc1c(C)c([N+](=O)[O-])c(C(C)(C)C)c([N+](=O)[O-])c1C`, the Potency result in assay [1], in assay [2], in [3], in [4], in assay [6] and in assay [7] was “inactive” each time. Besides, the Potency in assay [5] is 27.3 µM (active).
